Screens as filed in PubChem BioAssay.
BJeLR viability – MLPCN primary cell-based screen for lethality selective to Ras in HRASV12 cells; BJeLR (HRASV12) viability, CellTiter-Glo ATP luminescence, 48 h; inhibition, % (concentration not given with the values); 0.17% of 300,000 active; AID 1554, 2009; in the data active = inhibition above about 50%
Sa RN4220 lethal – growth inhibition of S. aureus RN4220, primary screen, OD600. inhibition, % (test concentration not listed). 16 h. 0.33% of 330,000 active; in the data active = inhibition above about 85%;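 note: plate controls were untreated cells for no effect and reference antibiotic for full effect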
Sa ugtP lethal – growth inhibition of ugtP-null S. aureus, primary screen, RN4220 ugtP deletion, OD600; 16 h; 0.54% of 330,000 active; growth inhibition, % (test concentration not listed); in the data active = growth inhibition above about 68%;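 note: plate controls were untreated wells for no effect and antibiotic for full effect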
MazF activator – activators of E. coli MazEF toxin-antitoxin RNase, primary screen, biochemical, fluorescence, uHTS. Endoribonuclease toxin MazF (Escherichia coli (strain K12)), P0AE70. FAM/BHQ RNA-DNA oligo cleavage fluorescence, 5 h. activation, % at 20 µM. 0.32% of 350,000 active; in the data active = activation above about 50%
Target sequence (P0AE70 whole entry, looked up): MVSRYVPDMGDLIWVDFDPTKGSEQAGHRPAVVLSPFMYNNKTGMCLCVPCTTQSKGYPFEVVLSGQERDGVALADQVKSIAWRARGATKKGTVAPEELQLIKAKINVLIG
SSB-PriA inh – inhibitors of Klebsiella pneumoniae PriA binding to SSB C-terminal tail, primary screen, biochemical, AlphaScreen; PriA–SSB C-terminal tail interaction (Klebsiella pneumoniae); AlphaScreen SSBct-PriA binding, biotinylated peptide; inhibition, % at 33 µM; 0.6% of 430,000 active; AID 1272365, 2023; in the data active = inhibition mostly above about 37%, no sharp cut-off; inactive = mostly below about 20%;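 note: plate controls were negative control peptide for no effect and reference peptide for full effect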
An asterisk follows results filed as active. A selection: hits, their analogues and other compounds. The true share with any hit is near 1.2%.

Screening CCOC(=O)c1c(NC(=S)Nc2ccc(Cl)cc2)sc2c1CCN(C)C2 returned Sa RN4220 lethal -2, Sa ugtP lethal -2, MazF activator 171* and SSB-PriA inh 17.
For CCCN1CCCc2cc(CCNC(=O)c3cc(Cl)ccc3OC)ccc21 the results were SSB-PriA inh 66*.
Screening CC1CCc2oc3c(cc(NS(=O)(=O)c4ccc(Br)cc4)c4ccccc43)c2C1 (stereo unspecified) returned SSB-PriA inh 37*.
`Cc1ccc2c(n1)sc1c(-c3ccccc3)c(C#N)c(N)nc12` gave BJeLR viability -1, Sa RN4220 lethal -2, Sa ugtP lethal 13, MazF activator 52* and SSB-PriA inh -11.
For COc1ccc(-n2nnnc2SCC(=O)NCCc2ccccc2)cc1OC the results were BJeLR viability 4, Sa RN4220 lethal 4, Sa ugtP lethal -1, MazF activator -34 and SSB-PriA inh -7.
Screening Cc1ccccc1-c1ccc(N2CCN(S(=O)(=O)c3ccc(Cl)s3)CC2)nn1 returned SSB-PriA inh -2.
`CC(C)(C)c1cc(Br)c(O)c(N=Nc2ccc(S(=O)(=O)N3CCOCC3)cc2)c1` gave BJeLR viability 1, Sa RN4220 lethal 4, Sa ugtP lethal 4, MazF activator 2 and SSB-PriA inh 28.
O=C(Nc1cccc(O)c1)c1ccc2c(c1)C(=O)N(Cc1ccco1)C2=O was read as BJeLR viability -1, Sa RN4220 lethal 4, Sa ugtP lethal -4, MazF activator 8 and SSB-PriA inh 9.
Screening CCOc1ccc(NC(=S)Nc2cccc3ccccc23)cc1 returned BJeLR viability 5, Sa RN4220 lethal 3, Sa ugtP lethal 7, MazF activator -3 and SSB-PriA inh 50*.
CN(C)c1ccc(CCNS(=O)(=O)c2ccc3c(c2)OCCO3)cc1 was read as SSB-PriA inh 3.
For O=[N+]([O-])c1ccc(C=NN2CCCCCC2)cc1 the results were Sa RN4220 lethal 11, Sa ugtP lethal 8, MazF activator -5 and SSB-PriA inh 10.
Screening CCn1nccc1C(=O)Nc1ccc2nc(N3CCN(C)CC3)sc2c1 returned SSB-PriA inh 0.
Screening O=C1CSC(=S)N1N=Cc1ccc(O)c(O)c1O returned Sa RN4220 lethal 22, Sa ugtP lethal -14 and SSB-PriA inh 100*.
For COc1ccc(N2CCN(C(=O)c3ccc(CS(=O)Cc4ccc(Cl)cc4)o3)CC2)cc1 (stereo unspecified) the results were BJeLR viability -14, Sa RN4220 lethal -8, Sa ugtP lethal 99*, MazF activator -1 and SSB-PriA inh 8.
For O=C1C2C3C=CC(CC3)C2C(=O)N1c1nccs1 (stereo unspecified) the results were BJeLR viability -7, Sa RN4220 lethal 4, Sa ugtP lethal 5, MazF activator 6 and SSB-PriA inh -14.
`COc1cc(C(=O)NCC(=O)Nc2nc3ccccc3[nH]2)cc(OC)c1OC` gave SSB-PriA inh -10.
For COc1ccc(S(=O)(=O)Nc2cccc3c2O[C@H](CN(C)C(=O)NC(C)C)[C@@H](C)CN([C@H](C)CO)C3=O)cc1 the results were MazF activator -1 and SSB-PriA inh 99*.
O=C1c2ccccc2C(=O)N1CC1c2ccccc2CCN1C(=O)C1CCCCC1 (stereo unspecified) was read as BJeLR viability 7, Sa RN4220 lethal 1, Sa ugtP lethal -3, MazF activator 1 and SSB-PriA inh 1.
`COc1ccc(/C=C2/SC(=S)N(NS(=O)(=O)c3ccc(C)cc3)C2=O)cc1` gave BJeLR viability 8, Sa RN4220 lethal 64, Sa ugtP lethal 82*, MazF activator 0 and SSB-PriA inh 2.
Screening CC(=O)N1CCN(c2ccc(NC(=S)NC(=O)c3ccc(C)c([N+](=O)[O-])c3)cc2)CC1 returned BJeLR viability 6, Sa RN4220 lethal 4, Sa ugtP lethal 90*, MazF activator 5 and SSB-PriA inh 3.
N#C/C(C(N)=O)=c1/ccc2c(c1)N1C3=C(CCCC3)CC3CCCCC31N=2 (stereo unspecified) was read as BJeLR viability 8 and MazF activator 1.
`Cc1cc(C)cc(NS(=O)(=O)c2ccc(-c3cnc(C4CC4)o3)cc2)c1` gave BJeLR viability 58*, Sa RN4220 lethal 8, Sa ugtP lethal -4, MazF activator 3 and SSB-PriA inh 6.
For c1cc2c(cc1CNc1ccc(N3CCOCC3)cc1)OCO2 the results were Sa RN4220 lethal 6, Sa ugtP lethal 1, MazF activator 3 and SSB-PriA inh 48*.
Screening COC(=O)c1c(NS(=O)(=O)c2ccc3ccccc3c2)sc2c1CCCC2 returned BJeLR viability 4, Sa RN4220 lethal 87*, Sa ugtP lethal 78, MazF activator -3 and SSB-PriA inh -4.
`Clc1ccc(SCNc2ccccc2Cl)cc1` gave BJeLR viability 2, Sa RN4220 lethal 3, Sa ugtP lethal 88*, MazF activator 1 and SSB-PriA inh -7.
COc1cccc(S(=O)(=O)N2CCCN(CCn3nc(C)cc3C)CC2)c1 was read as SSB-PriA inh -8.
`Oc1ccc(CNc2ccccc2)c2cccnc12` gave BJeLR viability -3, Sa RN4220 lethal 3, Sa ugtP lethal -4, MazF activator 1 and SSB-PriA inh -16.
`COc1cc2c3nnc(-c4ccc(F)cc4)c-3cn(Cc3ccccc3F)c2cc1OC` gave MazF activator 39 and SSB-PriA inh -4.
Screening COc1ccccc1N(CC(=O)NCC1CCCO1)C(=O)CCC(=O)Nc1cc(C)on1 (stereo unspecified) returned BJeLR viability -3, Sa RN4220 lethal 2, Sa ugtP lethal 10, MazF activator 9 and SSB-PriA inh 0.
Cc1cc(Br)ccc1NC(=O)c1cccc(Oc2ccccn2)c1 was read as SSB-PriA inh 4.
`Cc1cc(OC(=O)c2ccccc2I)c([N+](=O)[O-])c(=O)[nH]1` gave SSB-PriA inh -7.
Screening CCCCOC(=O)C1=C(C)NC(=O)NC1c1ccc(OC)cc1 (stereo unspecified) returned BJeLR viability -4, Sa RN4220 lethal 4, Sa ugtP lethal 6, MazF activator 1 and SSB-PriA inh -9.
For Oc1ccc(C=Nc2cccc3ncccc23)c(O)c1 the results were BJeLR viability -9, Sa RN4220 lethal -2, Sa ugtP lethal -3, MazF activator 16 and SSB-PriA inh 96*.
